Results as given in PubChem BioAssay (NCATS).
“And” between values parts separate entries of the source, which are not always exact repeats. Identical values can stand only once. Results filed as inconclusive are left out. The source holds several records for some structures; these can differ, active in one and inactive in another. Unmarked numbers belong to inactive results. The source made the active and inactive calls. Calls follow the shape of the dose curve; as a rule, active = well fitted inhibition curve with a large enough effect; inconclusive = small, poorly fitted or top-dose-only effect; inactive = flat fitted curve, though single readings scatter.

System: HEK293
Assay: Cytotoxic Profiling of Annotated Libraries Using Quantitative High-Throughput Screening (AID 1296008); also: nearly all actives have a fitted effect of over 60% in size
Conditions: Five cell lines viability, CellTiter-Glo ATP luminescence, 48-72 h; max response: stronger effect = lower value
Description: Cell-based phenotypic screening is a commonly used approach to discover biological pathways, novel drug targets, chemical probes and high-quality hit-to-lead molecules. Many hits identified from high-throughput screening campaign are ruled out through a series of follow-up potency, selectivity/specificity, and cytotoxicity assays. Prioritization of molecules with little or no cytotoxicity for a more in-depth downstream evaluation influence the future direction of projects, so cytotoxicity profiling of the screening libraries at early stage is essential for increasing the likelihood of candidate success. […] For the annotated library, we also examined the primary targets and mechanistic pathways regularly associated with cell death. To our knowledge, this is the first study to use high-throughput screening to profile large libraries for cytotoxicity assessment in both normal and cancer cell lines. In summary, the results generated here constitutes a valuable resource for the scientific community and provides insight on identifying cytotoxic compounds with particular mechanisms of action, and prioritizing compounds with suitable cytotoxicity profile for further evaluation.
A pintool (Kalypsys) was used to transfer 23 nL of compound solution to the 1536-well assay plates. After 48 or 72 hr incubation at 37 degree Celsius, 5% CO2 and 95% humidity, 2.5 uL of CellTiter-Glo (Promega) was dispensed into each well using a dispenser (Aspect Automation, St. Paul, MN) with solenoid valves (Lee Valves, Westbrook CT). Plates were left at room temperature for 10 min before imaging the ATP-coupled luminescence using a ViewLux microplate imager (PerkinElmer, Waltham, MA).
% is scaled to controls: 0 for no effect and ±100 for the full control effect; potency is read from the fitted curve at half-maximal effect.

Compound	max response	Potency	outcome
NC(=O)c1cccc(N)c1	-4.67%	–	–
Cn1c(=O)c2c(ncn2CC(O)CO)n(C)c1=O (stereo not given)	-3.34% and -13.7%	–	–
COc1cc2ncnc(Nc3cccc(Cl)c3)c2cc1OC	–	0.372 µM (active)	–
CN1CCN(c2c(F)cc3c(=O)c(C(=O)O)cn4c3c2OCN4C)CC1	-2.04%	–	inactive
C#CCN[C@@H]1CCc2ccccc21	-23.7%	–	inactive
CNNCc1ccc(C(=O)NC(C)C)cc1	2.6%	–	inactive
CCOC(=O)c1ccc(OC(=O)CCCCCN=C(N)N)cc1	-2.03%	–	inactive
OCc1ccc(-c2nn(Cc3ccccc3)c3ccccc23)o1	–	14.8 µM (active)	–
NS(=O)(=O)c1cc2c(cc1Cl)NC(C(Cl)Cl)NS2(=O)=O (stereo not given)	-0.123%	–	inactive
CCN(C)C(=O)Oc1cccc([C@H](C)N(C)C)c1	-9.47%	–	inactive
Nc1nc(N)nc(-c2cc(Cl)ccc2Cl)n1	-8.28% and -2.53%	–	–
Cc1noc(NS(=O)(=O)c2ccc(N)cc2)c1C	–	–	inactive
CNCC[C@H](Oc1cccc2ccccc12)c1cccs1	–	21.1 µM (active)	–
Nc1nc(=S)c2[nH]cnc2[nH]1	–	3.76 µM (active) and 9.35 µM (active)	–
CC1=CC(=O)c2ccccc2C1=O	2.41%	–	inactive
O=P(O)(O)C(O)(Cc1cccnc1)P(=O)(O)O	-6.47% and -0.4%	–	inactive
CNS(=O)(=O)CCc1ccc2[nH]cc(C3CCN(C)CC3)c2c1	-3.79% and -10.1%	–	inactive
C[C@@H](NCCCc1cccc(C(F)(F)F)c1)c1cccc2ccccc12	-18.5%	15 µM (active)	–
O=C(O)CSCC(=O)NC1CCSC1=O (stereo not given)	-6.58%	–	inactive
COc1cc(NS(=O)(=O)c2ccc(N)cc2)nc(OC)n1	4.64% and 3.91%	–	–
CN(CCOc1ccc(CC2SC(=O)NC2=O)cc1)c1ccccn1 (stereo not given)	2.68%	–	inactive
CC1=NN(c2ccccc2)C(=O)C1	-7.12% and -3.41% and -4.46%	–	–
CC[C@H](C)C(=O)O[C@H]1C[C@@H](C)C=C2C=C[C@H](C)[C@H](CC[C@@H]3C[C@@H](O)CC(=O)O3)[C@H]21	-37.5%	–	–
CN(C)CCc1c[nH]c2ccc(CS(=O)(=O)N3CCCC3)cc12	-11.2% and 1.86%	–	–
Cc1nnc(C(=O)NC(C)(C)c2nc(C(=O)NCc3ccc(F)cc3)c(O)c(=O)n2C)o1	-1.41% and 1.54% and -3.51%	–	–
CC(C)OC(=O)OCOP(=O)(CO[C@H](C)Cn1cnc2c(N)ncnc21)OCOC(=O)OC(C)C	-4.37%	–	inactive
CNC1CCCN(c2c(F)cc3c(=O)c(C(=O)O)cn(C4CC4)c3c2OC)C1 (stereo not given)	-0.681% and -8.47%	–	–
